According to PubChem BioAssay (NCI):
About 83,000 compounds went through this panel and 20% of them were active in at least one assay; those are over-represented in the sample as a whole.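 Activity criterion: percent growth below 10, measured after cells in 96-well plates were exposed to a single compound concentration for 48 hours.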 Unmarked numbers belong to inactive results. Calls of active or inactive are those of the source.

Legend:
Assay in all cases: NCI-60 one-dose screen, 48 h (100 = growth as untreated, 0 = no growth, -100 = all killed)
[1] = test system: SR leukemia; conditions: 10 µM unless noted
[2] = test system: RPMI-8226 leukemia; conditions: 10 µM unless noted
[3] = test system: OVCAR-8 ovarian; conditions: 10 µM unless noted
[4] = test system: OVCAR-5 ovarian; conditions: 10 µM unless noted
[5] = test system: OVCAR-4 ovarian; conditions: 10 µM
[6] = test system: SK-OV-3 ovarian; conditions: 10 µM unless noted
[7] = test system: IGROV1 ovarian; conditions: 10 µM unless noted
[8] = test system: HS 578T breast; conditions: 10 µM unless noted
[9] = test system: NCI/ADR-RES ovarian; conditions: 10 µM unless noted
[10] = test system: OVCAR-3 ovarian; conditions: 10 µM unless noted

## Nc1nc(SCc2cccc([N+](=O)[O-])c2)c2[nH]cnc2n1
[1]
  growth: 95.6%
[2]
  growth: 91.8%
[3]
  growth: 96.5%
[4]
  growth: 101%
[5]
  growth: 99.3%
[6]
  growth: 109%
[7]
  growth: 89.2%
[8]
  growth: 99.9%
[9]
  growth: 97.6%

## Nc1cc(Cl)cc2cccnc12
[1]
  growth: 94%
[2]
  growth: 92.9%
[3]
  growth: 111%
[4]
  growth: 101%
[5]
  growth: 117%
[6]
  growth: 95%
[7]
  growth: 126%
[8]
  growth: 114%
[9]
  growth: 101%

## N#C/C(=C(/O)CCCO)c1nc2ccccc2c(=O)[nH]1
[1]
  growth: 90.9%
[2]
  growth: 91.1%
[3]
  growth: 107%
[4]
  growth: 92.5%
[5]
  growth: 104%
[6]
  growth: 105%
[7]
  growth: 109%
[8]
  growth: 102%
[9]
  growth: 95%

## COc1ccc(CC(C#N)c2ccc(Cl)cc2)cc1 (configuration not stated)
[1]
  growth: 36.3%
[2]
  growth: 85%
[3]
  growth: 99%
[4]
  growth: 82.9%
[5]
  growth: 103%
[6]
  growth: 89.3%
[7]
  growth: 68.8%
[10]
  growth: 77.2%
[9]
  growth: 42.5%

## Nc1cc(N)c(N=Nc2ccc(S(=O)(=O)O)cc2)cc1N=Nc1ccc(-c2ccc(N=Nc3ccc(O)c(C(=O)O)c3)cc2)cc1
[1]
  growth: 110%
[2]
  growth: 99.2%
[3]
  growth: 100%
[4]
  growth: 108%
[5]
  growth: 103%
[6]
  growth: 100%
[7]
  growth: 104%
[8]
  growth: 105%
[9]
  growth: 98.9%

## Nc1cc(C(=O)O)[nH]c(=S)n1
[1]
  growth: 94.2%
[2]
  growth: 95%
[3]
  growth: 101%
[4]
  growth: 96.1%
[5]
  growth: 105%
[6]
  growth: 115%
[7]
  growth: 95.4%
[8]
  growth: 98.1%
[9]
  growth: 100%

## O=C(NCc1ccccc1)C(Cl)Cl
[1]
  growth: 95.1%
[2]
  growth: 101%
[3]
  growth: 101%
[4]
  growth: 91.7%
[5]
  growth: 102%
[6]
  growth: 101%
[7]
  growth: 101%
[8]
  growth: 105%
[9]
  growth: 104%

## N#Cc1c(N2CCOCC2)nc(=S)[nH]c1-c1ccco1
[1]
  growth: 17.8%
[2]
  growth: 43%
[3]
  growth: 80.3%
[4]
  growth: 69%
[5]
  growth: 66.2%
[6]
  growth: 55%
[7]
  growth: 20.7%
[9]
  growth: 40.2%

## C=C(C)C1CCC2(C(=O)O)CCC3(C)C(CCC4C5(C)CCC(OC(=O)NCc6ccccc6)C(C)(C)C5CCC43C)C12 (configuration not stated)
[1]
  growth: 41.7%
[2]
  growth: 8.22% (active)
[3]
  growth: 45.5%
[4]
  growth: 75.6%
[5]
  growth: 30.7%
[6]
  growth: 68.9%
[10]
  growth: 19%
[8]
  growth: 84.7%
[9]
  growth: 44.8%

## Cc1cc(-c2ccc(N=Nc3c(S(=O)(=O)O)cc4cc(S(=O)(=O)O)cc(N)c4c3O)c(C)c2)ccc1N=Nc1cc(S(=O)(=O)O)c2ccccc2c1O
[1]
  growth: 106%
[2]
  growth: 98.5%
[3]
  growth: 96.6%
[4]
  growth: 86.8%
[5]
  growth: 105%
[6]
  growth: 93.4%
[7]
  growth: 95.8%
[8]
  growth: 90.7%
[9]
  growth: 97.2%

## O=C1NC(=O)c2cc([N+](=O)[O-])cc3cccc1c23
[1]
  growth: 114%
[2]
  growth: 94.2%
[3]
  growth: 85.4%
[4]
  growth: 109%
[5]
  growth: 95.7%
[6]
  growth: 106%
[10]
  growth: 112%
[8]
  growth: 106%
[9]
  growth: 95.9%

## CC1=C/C(=C(\c2cc(C)c(O)c(C(=O)O)c2)c2c(Cl)cccc2Cl)C=C(C(=O)O)C1=O
[1]
  growth: 102%
[2]
  growth: 102%
[3]
  growth: 100%
[4]
  growth: 106%
[5]
  growth: 108%
[6]
  growth: 93.3%
[7]
  growth: 101%
[8]
  growth: 99.2%
[9]
  growth: 99.9%

## Cc1cc(NN=C(c2ccc(O)cc2)c2ccc(O)cc2)c([N+](=O)[O-])cc1[N+](=O)[O-]
[1]
  growth: 84.9%
[2]
  growth: 123%
[3]
  growth: 0.819% (active)
[4]
  growth: 90.1%
[5]
  growth: 52.6%
[6]
  growth: 73.5%
[10]
  growth: 63.3%
[8]
  growth: 71.3%
[9]
  growth: 26.3%

## COc1ccc(OC)c(NC=O)c1
[1]
  growth: 83.3%
[2]
  growth: 127%
[3]
  growth: 104%
[4]
  growth: 108%
[5]
  growth: 103%
[6]
  growth: 110%
[10]
  growth: 117%
[8]
  growth: 106%
[9]
  growth: 109%

## CC(C)OC(=O)Nc1cc(F)ccc1F
[1]
  growth: 96.1%
[2]
  growth: 103%
[3]
  growth: 100%
[4]
  growth: 93.8%
[5]
  growth: 106%
[6]
  growth: 101%
[7]
  growth: 93.7%
[8]
  growth: 110%
[9]
  growth: 102%

## CC(=O)CC(=O)SC1=NCCS1
[1]
  growth: 102%
[2]
  growth: 98.1%
[3]
  growth: 99.3%
[4]
  growth: 117%
[5]
  growth: 109%
[6]
  growth: 112%
[7]
  growth: 140%
[10]
  growth: 113%
[9]
  growth: 113%

## O=c1[nH]c(CN2CCN(c3cccc(Cl)c3)CC2)nc2cc(Cl)ccc12
[1]
  growth: 89.7%
[2]
  growth: 34.7%
[3]
  growth: 46.2%
[4]
  growth: 85.3%
[5]
  growth: 104%
[6]
  growth: 82.1%
[10]
  growth: 100%
[8]
  growth: 99%
[9]
  growth: 86.4%

## FC(F)(F)c1ccc2c(c1)Sc1ccccc1N2
[1]
  growth: 89.5%
[2]
  growth: 92.7%
[3]
  growth: 96.7%
[4]
  growth: 98.2%
[5]
  growth: 97%
[6]
  growth: 105%
[7]
  growth: 92.6%
[8]
  growth: 85.5%
[9]
  growth: 104%

## O=C(Oc1ccc(Cl)cc1[N+](=O)[O-])Oc1ccc(Cl)cc1[N+](=O)[O-]
[1]
  growth: 82.1%
[2]
  growth: 100%
[3]
  growth: 108%
[4]
  growth: 108%
[5]
  growth: 119%
[6]
  growth: 120%
[10]
  growth: 119%
[8]
  growth: 104%
[9]
  growth: 119%

## O=C(Nc1ccc(F)cc1)c1ccccc1
[1]
  growth: 88.8%
[2]
  growth: 102%
[3]
  growth: 105%
[4]
  growth: 105%
[5]
  growth: 100%
[6]
  growth: 112%
[7]
  growth: 110%
[8]
  growth: 107%
[9]
  growth: 98.9%

## O=C1CC(c2ccccc2)Cc2nc3ccc(Br)cc3cc21 (configuration not stated)
[1]
  growth: 13.1%
[2]
  growth: 50%
[3]
  growth: 24.1%
[4]
  growth: 27.2%
[5]
  growth: 47%
[6]
  growth: 47.6%
[7]
  growth: 22%
[10]
  growth: -28.4% (active)
[9]
  growth: 17.1%

## COc1cc(C)cc2oc3oc(=O)c(-c4nc5ccccc5s4)cc3c(=O)c12
[1]
  growth: 105%
[2]
  growth: 94.1%
[3]
  growth: 86.4%
[4]
  growth: 89.7%
[5]
  growth: 96.7%
[6]
  growth: 111%
[7]
  growth: 83.2%
[9]
  growth: 94.4%

## COc1ccc(OC)c([N+](=O)[O-])c1C(=O)CNC(C)=O
[1]
  growth: 118%
[2]
  growth: 93.4%
[3]
  growth: 99.5%
[4]
  growth: 99.9%
[5]
  growth: 103%
[6]
  growth: 105%
[7]
  growth: 106%
[8]
  growth: -2.16% (active)
[9]
  growth: 94.9%

## CCN(CC)CCCC(C)Nc1ccnc2cc(Cl)c(SCc3ccccc3)cc12 (configuration not stated)
[1]
  growth: -42.6% (active)
[2]
  growth: -36.6% (active)
[3]
  growth: -9.3% (active)
[4]
  growth: -13.7% (active)
[5]
  growth: 7.81% (active)
[6]
  growth: -43.1% (active)
[7]
  growth: -26.7% (active)
[10]
  growth: -28.5% (active)
[9]
  growth: -18.3% (active)

## O=S(=O)(NCCCNc1nccc(-c2c(-c3cccc(F)c3)nc3occn23)n1)c1cccc2ccccc12
[1]
  growth: 50.7%
[2]
  growth: 28.2%
[3]
  growth: 42.1%
[4]
  growth: 66.7%
[5]
  growth: 34.6%
[6]
  growth: 55.6%
[7]
  growth: 14.4%
[8]
  growth: 23.4%
[9]
  growth: 48.2%

## C=C1C(=O)O[C@H]2[C@H]1CC/C(COC(=O)NCc1ccc(Cn3c(=O)sn(-c4ccc(Cl)cc4)c3=O)cc1)=C\CC[C@@]1(C)O[C@@H]21
[1]
  growth: 72.3%
[2]
  growth: 4.32% (active)
[3]
  growth: 84%
[4]
  growth: 93.2%
[5]
  growth: 54.2%
[6]
  growth: 107%
[7]
  growth: 54.4%
[8]
  growth: 106%
[9]
  growth: 102%

## CCCCCCCCCCCCNC(=S)N/N=C/c1ccccc1O
[1]
  growth: 44%
[2]
  growth: 55.4%
[3]
  growth: 77.9%
[4]
  growth: 99.1%
[5]
  growth: 65.2%
[6]
  growth: 102%
[7]
  growth: 65.1%
[9]
  growth: 77.1%

## COc1cc(OC)c(/C=C/C(=O)c2c(N)cc(OC)cc2OC)c(OC)c1
[1]
  growth: 29.2%
[2]
  growth: 13.5%
[3]
  growth: 19.9%
[4]
  growth: 29.7%
[5]
  growth: 80.1%
[6]
  growth: 5.56% (active)
[7]
  growth: 32.5%
[10]
  growth: -45.5% (active)
[9]
  growth: -16.2% (active)

## CCCCOC(=O)c1c(C)[nH]c(/C=C2\N=C(c3ccc[nH]3)C=C2OC)c1C
[1]
  growth: 14.5%
[2]
  growth: -32.1% (active)
[3]
  growth: 7.7% (active)
[4]
  growth: 11%
[5]
  growth: 3.84% (active)
[6]
  growth: 34.7%
[10]
  growth: -37.6% (active)
[8]
  growth: -23.2% (active)
[9]
  growth: 8.85% (active)

## NC(=S)Cc1ccccc1
[1]
  growth: 97.9%
[2]
  growth: 99.2%
[3]
  growth: 103%
[4]
  growth: 100%
[5]
  growth: 97%
[6]
  growth: 103%
[7]
  growth: 107%
[8]
  growth: 102%
[9]
  growth: 105%
